# Reference: PubChem BioAssay (NCI)
# About 79,000 compounds went through this panel and 15% of them were active in at least one assay; those are over-represented in the sample as a whole. Unmarked numbers belong to inactive results. Active and inactive are the calls of the source. Cut-off read from the data, not from the text of the source: active = growth inhibition above about 70%; inactive = the rest.
# Tests used:
# [1] = NCI Yeast Anticancer Drug Screen. Data for the rad50 strain (AID 155);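 note: 0% = growth of vehicle-only cultures of the same strain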; conditions: S. cerevisiae rad50 strain growth inhibition; at 50.0 µM; hits give high values
# Summary of the method: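 Relative growth inhibition (compound vs vehicle) was measured in yeast with a defined repair-gene alteration.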
# [2] = NCI Yeast Anticancer Drug Screen. Data for the mec2-1 strain (AID 157); conditions: S. cerevisiae mec2-1 strain, at 50.0 µM, hits give high values
# Summary of the method: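 Readout is yeast growth inhibition, normalised to vehicle-treated controls, in the mec2-1 strain exposed to compound.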
# [3] = NCI Yeast Anticancer Drug Screen. Data for the sgs1 mgt1 strain (AID 161);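 note: 0% = growth of cultures given vehicle only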; conditions: S. cerevisiae sgs1 mgt1 strain, at 50.0 µM, hits give high values
# Summary of the method: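 Growth of a repair-deficient yeast mutant was monitored after compound treatment and expressed as inhibition relative to vehicle-treated cultures.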
# [4] = NCI Yeast Anticancer Drug Screen. Data for the cln2 rad14 strain (AID 165);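 note: 0% = growth equal to vehicle treated cultures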; conditions: S. cerevisiae cln2 rad14 strain, at 50.0 µM, hits give high values
# Summary of the method: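 Relative to vehicle controls, growth inhibition of compound-treated cln2 rad14 yeast was recorded.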
# [5] = NCI Yeast Anticancer Drug Screen. Data for the bub3 strain (AID 167); conditions: S. cerevisiae bub3 mutant strain, at 50.0 µM, hits give high values
# Summary of the method: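 Screening used yeast with an engineered genetic alteration affecting cell cycle control. Compound-exposed cultures were compared with vehicle cultures, and reduced growth was taken as inhibition.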
# [6] = NCI Yeast Anticancer Drug Screen. Data for the mlh1 rad18 strain (AID 175); conditions: S. cerevisiae mlh1 rad18 strain growth inhibition; at 50.0 µM; hits give high values
# Summary of the method: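 Test agents were incubated with a yeast strain of defined genotype (DNA damage repair defect). Inhibition of growth was derived by comparison with vehicle-exposed cultures.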
Structure (SMILES),growth inhibition [1],growth inhibition [2],growth inhibition [3],growth inhibition [4],growth inhibition [5],growth inhibition [6]
Cc1cccc(-c2c3ccccc3cc3c2ccc2ccccc23)c1,11.9%,-5.35%,-3.55%,-13.8%,8.7%,-2.65%
CNC(=O)c1ccccc1N=NN(C)C,-0.65%,19.4%,4.05%,13.7%,15.7%,40.5%
CN(C=C(c1ccccc1)c1ccccc1)c1ccccc1,-15.6%,-7.85%,2.2%,-21.6%,-12.8%,-32.6%
NC(=O)N/N=C(/Cl)C(=O)NNC(N)=O,-4.4%,6.25%,-10.5%,-81.2%,-0.95%,-27.1%
CN=C1N[N+]2=CCCCC2S1 (stereo not given),17.8%,3.35%,19.7%,0.75%,2.4%,13.3%
Cc1ccc([N+](=O)[O-])c(N)n1,3.25%,-5.65%,-2.45%,2.3%,3.8%,1.3%
O=C1C/C(=C\c2ccccc2O)C(=O)c2ccccc21,66.3%,61.1%,83.4% (active),57.8%,54.8%,82.8% (active)
CCOC(=O)CCc1ccc(NC(=O)/C=C/c2ccc([N+](=O)[O-])o2)cc1,55%,29.1%,56.3%,53.8%,34.8%,36.7%
Cc1ccc(-c2nc3ccccc3c(=O)o2)cc1,11.4%,-9.05%,-6.05%,-8.6%,4.75%,14.3%
COc1ccc(N=Cc2ccc(OC(=O)c3ccccc3)c(OC)c2)cc1,2.15%,0.5%,0.55%,-0.8%,13.3%,-23.5%
CCCCC(C)NC(=O)c1ccccc1 (stereo not given),4.3%,11.3%,-23.8%,-52.5%,-3.8%,2%
CC(OCc1ccccc1)C(NC(=O)C1CSSCC(NC(=O)C(Cc2ccccc2)NC(=O)OCc2ccccc2)C(=O)NC(Cc2ccccc2)C(=O)NC(Cc2cn(C=O)c3ccccc23)C(=O)NC(CCCCNC(=O)OCc2ccccc2)C(=O)NC(C(C)OCc2ccccc2)C(=O)N1)C(N)=O (stereo not given),-10.7%,0.7%,-4.75%,21.1%,23.8%,-3%
O=C1NNC2NC(=O)C3(NN2C1=O)c1ccccc1-c1ccccc13 (stereo not given),-18%,-21.5%,0.45%,-5.8%,-11.7%,-15.4%
COc1cccc(NCC(=O)Nn2c(-c3ccccc3)nc3ccccc3c2=O)c1,-37.5%,-40.8%,-27.2%,-3.05%,5%,-23%
N#CC(NNC(=O)Cc1ccccc1)c1c(O)ccc2ccccc12 (stereo not given),7.45%,-4.9%,4.5%,-18.2%,-3.15%,-7.25%
O=C1OC(=Nc2ccccc2Cl)c2ccccc21,-21.6%,-21.5%,-5.05%,-9.1%,14.5%,18.3%
O=C1C=CC(=O)N1CCCCN1C(=O)C=CC1=O,18.8%,3.75%,-17.9%,-20.1%,-14.4%,-11.9%
CN(CC(N)=O)C(=O)c1cnc2ccccc2c1,9.65%,18.6%,-1.05%,8.05%,14.1%,0.4%
NC1=NC(=O)C(CC(=O)Nc2ccc([N+](=O)[O-])cc2[N+](=O)[O-])S1 (stereo not given),-15.2%,-30.3%,2.3%,3.3%,2%,-8.55%
O=[N+]([O-])c1cc(Br)c(F)cc1F,-22.2%,4.85%,-5.2%,-32.2%,-2.55%,31.1%

Structure (SMILES),growth inhibition [1],growth inhibition [2],growth inhibition [3],growth inhibition [4],growth inhibition [5],growth inhibition [6]
COc1cc(OC)c(/C=C2\N=C(C)N(Nc3nnc(NN4C(=O)/C(=C/c5c(OC)cc(OC)cc5OC)N=C4C)c4ccccc34)C2=O)c(OC)c1,-0.15%,-2.25%,-12.8%,-2.5%,-2.7%,8.15%
NC(CSS(=O)(=O)O)=NCC1CC2CCC1C2 (stereo not given),3.25%,6.2%,-3.85%,6.95%,4.4%,12.3%
O=[N+]([O-])c1ccc(N=C/C=C/Nc2ccc([N+](=O)[O-])cc2)cc1,5%,0.7%,10.5%,-8.6%,6.3%,20.8%
COC(=O)C1(C)CCCC2(C)C3=CC(O)C4(C(C)C)OC4C3(O)CCC12 (stereo not given),-9.4%,-41.6%,-8.15%,5.65%,-21.9%,-8.2%
CC1CCCCN1Cc1ccccc1COC(=O)c1cccc(Br)c1 (stereo not given),32.5%,-1.65%,43.3%,-16.9%,16.1%,2.4%
O=C(c1cccc([N+](=O)[O-])c1)N1CCOCC1,-2.65%,-10%,1.45%,-36.4%,3.7%,14.1%
Cn1c(=O)c2[nH]c(CCCc3ccc([N+](=O)[O-])cc3)nc2n(C)c1=O,-2.45%,-5.5%,-27.5%,-26.9%,-40.5%,4.75%
CCOC(=O)C(=O)N=Nc1nc2c(O)c3ccccc3c(O)c2s1,78.2% (active),87.8% (active),83% (active),45.8%,89.2% (active),58.5%
O=C(CCc1ccccc1)n1cccc1CO,-10.1%,-21.1%,-6.85%,17.9%,16.2%,1.35%
Fc1cccc(Cl)c1CSc1n[nH]c(C(F)(F)F)n1,-4.65%,-24.1%,10.5%,3.2%,11.1%,2.45%
COc1ccc(CCNC(=S)/N=C\C2=C(O)c3ccccc3C2=O)cc1OC,-26.1%,-51.9%,-17.5%,4.65%,-5.05%,-19.3%
N#CC(c1cc2c(cc1Br)OCO2)N1CCOCC1 (stereo not given),17.5%,19.4%,10.9%,8.25%,46%,-11.8%
Nc1ccc(N=Nc2ccc(OCCN(CCO)CCO)cc2)c(N)n1,23.8%,-22.8%,8.8%,4.95%,21.6%,15.7%
Cn1c(=O)c2[nH]c(SCCN3CCOCC3)nc2n(C)c1=S,-23.4%,-47.2%,-25.6%,14.2%,-66.2%,-4.95%
COC(=O)c1ccc(OC(=O)Nc2cccc(C(C)=O)c2)cc1,14.2%,14.9%,10.6%,-9.2%,12.7%,34.8%
CCCCCCCCCCCCCCCCCCSc1ccc2ccccc2c1,37.5%,-10.5%,20.4%,-14.1%,0.6%,-5.7%
CC(C)=C(Cl)c1c(C)cc(C)c(CC(N)=O)c1C,-14.1%,-3.75%,-8.15%,-27.2%,-9.95%,10.1%
NOCc1nnc(Nc2ccccc2)s1,7.25%,3.8%,5.8%,19.3%,-4.4%,5.55%
Cc1c(C(=O)O)sc2ccc([N+](=O)[O-])cc12,-8.15%,2.5%,-9.35%,-46.5%,-13.3%,-0.6%
COC(=O)C(Cc1ccc2c(c1)CCC2)Cc1ccc2c(c1)CCC2,-46.9%,-16.4%,-7.4%,-41.6%,11.1%,-22.4%
